Drawing on PubChem BioAssay (NCATS), this text covers Potency and activity change, negative = inhibition for 39 compounds.

Records with an inconclusive call do not appear. Where a call stands in place of a potency, no number is given. Values without a mark were called inactive. The source made the active and inactive calls. Calls come from the whole dose curve; as a rule, active = well fitted inhibition curve with a large enough effect; inconclusive = small, poorly fitted or top-dose-only effect; inactive = no such curve, though single readings can be large or run the other way. Where a SMILES comes first, the peptide text is derived from it. [ ]: non-standard residue; d: D form. ξ: configuration not given here. ξPhe(βξ-Me) = CC(c1ccccc1)C(N)C(=O)O; GABA = NCCCC(=O)O
Potency is the fitted concentration of half-maximal effect.

This experiment has as its system Zika virus NS2B-NS3 protease (linked construct). As to the kind of experiment: Primary screen NINDS Rhodamine qHTS for Zika virus inhibitors (AID 1347160). Note: nearly all actives have a fitted effect of over 55% in size. Particulars: purified NS2B-NS3 protease, Rhodamine110 substrate fluorescence; series mostly up to 57.1 µM. The procedure, abridged: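 Each compound, titrated, sat 15 min with 25 nM linked protease before 1.5 microM Rhodamine110 substrate went in. Fluorescence gain over the next 15 min, in pH 8.0 Tris with Tween 20, gave Hill-fitted curves.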
(Quantitative high-throughput screening tests each substance at several concentrations.)
`CC1(C)C(=O)C(C)(C)c2cc(C(=O)Nc3ccc(C(=O)O)cc3)ccc21`: the Potency result is “inactive”.
The same measure, in the same setting: under `C=C1[C@@H]2[C@H]3OC(=O)C(=C)[C@@H]3CC[C@@](C)(O)[C@@H]2C[C@@H]1O[C@@H]1O[C@H](CO)[C@@H](O)[C@H](O)[C@H]1O` stands “inactive”; under `COc1ccc(C[C@H](N)C(=O)N[C@H]2[C@@H](O)[C@H](n3cnc4c(N(C)C)ncnc43)O[C@@H]2CO)cc1`, “inactive”.
Same read-out and setting: the value for `CC1CCC2C(C(=O)O)=CC3CC(C)(C)CC132` (centres undefined) was 25.1 µM (active); that for `CCn1cc(C2=NOC(C(=O)Nc3c(C)n(C)n(-c4ccccc4)c3=O)C2)c(C)n1` (centres undefined) was “inactive”; that for `CCC[C@@H]1C[C@@H](C(=O)N[C@@H]([C@H]2O[C@H](SC)[C@H](O)[C@@H](O)[C@@H]2O)[C@@H](C)O)N(C)C1` was “inactive”.
Still for that read-out and setting: the value for `OCc1ccccc1O[C@@H]1O[C@H](CO)[C@@H](O)[C@H](O)[C@H]1O` was “inactive”; that for `C=C1CC[C@H]2[C@@](C)(CCC[C@@]2(C)C(=O)O)[C@@H]1CCC(C)CCO` (some centres undefined) was “inactive”; that for `CCC(C)C(=O)O[C@@H]1[C@@H](O)[C@@H](O[C@H]2O[C@H](CO)[C@@H](O)[C@H](O)[C@H]2O)O[C@H](CO)[C@H]1O` (some centres undefined) was “inactive”.
As for `COCC(=O)N1CCc2cc(-c3csc(NC(=O)c4cc(OC)cc(OC)c4)n3)ccc21`, the Potency result was “inactive”.
Take `COC1CCCC/C(C)=C/C2C=C(C)C(C)C3C(CC(C)C)NC(=O)C23C(=O)C1` (centres undefined): the Potency entry is “inactive”.
For `CC(=O)N[C@H]1CCN(c2ccc(C3=NOC(CN[S+](=O)([O-])C(C)C)C3)cc2F)C1` (some centres undefined), the Potency result is “inactive”.
On the same count and under the same terms, under `CC(C)CC1NC(=O)C(C(C)c2ccccc2)NC(=O)C(C(C)C)NC(=O)C(C)NC(=O)CCCNC(=O)C(Cc2c[nH]c3ccccc23)NC(=O)C(C)NC1=O` (stereo not drawn) (cyclo([GABA]AV[ξPhe(βξ-Me)]LAW); configuration not given here) stands “inactive”.
For the compound `C/C=C(\C)C(=O)O[C@H]1[C@H](O)[C@]2(COC(C)=O)[C@H](O)C[C@]3(C)C(=CCC4[C@@]5(C)CC[C@H](O[C@@H]6O[C@H](C(=O)O)[C@@H](O[C@@H]7O[C@H](CO)[C@@H](O)[C@H](O)[C@H]7O)[C@H](O)[C@H]6O[C@@H]6O[C@H](CO)[C@@H](O)[C@H](O)[C@H]6O)[C@](C)(CO)C5CC[C@]43C)[C@@H]2CC1(C)C` (some centres undefined), the Potency result is “inactive”.
Take `C[C@]1(O)CC[C@@H]2C(C(=O)O)=CO[C@@H](O[C@@H]3O[C@H](COC(=O)c4ccc(O)cc4)[C@@H](O)[C@H](O)[C@H]3O)[C@@H]21`: the Potency result was “inactive”.
Still for that read-out and setting: the value for `CC(C)C(=O)O[C@@H]1[C@@H](O)[C@@H](O[C@H]2O[C@H](CO)[C@@H](O)[C@H](O)[C@H]2O)O[C@H](CO)[C@H]1O` was “inactive”; that for `C[C@@H]1O[C@@H](O[C@H]2[C@H](O[C@H]3[C@H](O[C@H]4CC[C@@]5(C)C(CC[C@]6(C)C5CC=C5[C@@H]7CC(C)(C(=O)O)C[C@@H](O)[C@]7(C)CC[C@]56C)[C@@]4(C)CO)O[C@H](C(=O)O)[C@@H](O)[C@@H]3O)O[C@H](CO)[C@H](O)[C@@H]2O)[C@H](O)[C@H](O)[C@H]1O` (some centres undefined) was “inactive”; that for `NS(=O)(=O)NCCNc1nonc1C(=Nc1ccc(F)c(Br)c1)NO` was “inactive”.
Consider `C[C@@H]1O[C@@H](O[C@H]2[C@H](OC(=O)[C@]34CCC(C)(C)C[C@H]3C3=CCC5[C@@]6(C)C[C@H](O)[C@H](O[C@@H]7O[C@H](CO)[C@@H](O[C@@H]8O[C@H](CO)[C@@H](O)[C@H](O)[C@H]8O)[C@H](O)[C@H]7O)[C@@](C)(CO)C6[C@H](O)C[C@@]5(C)[C@]3(C)C[C@H]4O)OC[C@H](O)[C@@H]2O)[C@H](O)[C@H](O)[C@H]1O[C@@H]1OC[C@@H](O)[C@H](O[C@@H]2OC[C@](O)(CO)[C@H]2O)[C@H]1O` (some centres undefined), for which the activity change, negative = inhibition is -19.4% [at 10.7 µM].
Regarding `CC1(C)O[C@@]2(C)CC[C@@H]1C[C@@H]2OC1OC(CO)C(O)C(O)C1O` (some centres undefined), the Potency is 11.2 µM (active).
Same read-out and setting: under `CC1CCC2(O1)C(C)(C)CC(O[C@@H]1O[C@H](CO[C@@H]3OC[C@](O)(CO)[C@H]3O)[C@@H](O)[C@H](O)[C@H]1O)CC2(C)O` (some centres undefined) stands “inactive”.
On the same count and under the same terms, the value for `CCc1c(CC(N)=O)c2cc(OCCCP(=O)(O)O)ccc2n1Cc1ccccc1` was “inactive”; that for `CC1NC(=O)C(Cc2c[nH]c3ccccc23)NC1=O` (centres undefined) was “inactive”.
With `CC(C)CC(=O)O[C@@H]1OC=C(CO[C@@H]2O[C@H](CO[C@@H]3O[C@H](CO)[C@@H](O)[C@H](O)[C@H]3O)[C@@H](O)[C@H](O)[C@H]2O)[C@H]2C[C@H](O)[C@@H](CO)[C@@H]12`, the Potency result is “inactive”.
Take `C[C@@H]1O[C@@H](O[C@H]2[C@H](OC(C#N)c3ccc(O)cc3)O[C@H](CO)[C@@H](O)[C@@H]2O)[C@H](O)[C@H](O)[C@H]1O` (some centres undefined): the Potency result is “inactive”.
As for `CC(=O)C1CCC2(C)C3=C(CCC12C)C1(C)CCC(=O)C(C)(C)C1CC3` (centres undefined), the Potency result is “inactive”.
Still for that read-out and setting: under `COC(=O)C1C(CC(C)=O)C=CC(O)C12Oc1cc(C)cc(O)c1C2=O` (centres undefined) stands “inactive”; under `CC1(C)CC2C(C1)C1(C)CCC13OC3(CO)C2O` (centres undefined), “inactive”.
On the same count and under the same terms, under `C#C[C@]1(O)CC[C@H]2[C@@H]3CCC4=C/C(=N/O)CC[C@@H]4[C@H]3CC[C@@]21CC` stands “inactive”; under `CC(C)C1=CC2=CCC3[C@](C)(CCC[C@@]3(C)C(=O)O)C2CC1=O` (some centres undefined), “inactive”.
Same read-out and setting: under `O=c1ccn([C@@H]2O[C@H](CO)[C@@H](O)[C@H]2O)c(=O)[nH]1` stands “inactive”.
For `COc1ccc2c(c1)O[C@H](O[C@@H]1O[C@H](CO)[C@@H](O)[C@H](O)[C@H]1O)C(=O)N2`, the Potency entry was “inactive”.
On to `CCC(C)/C=C(C)/C=C/C1=CC2=C(Cl)C(=O)C(C)(OC(C)=O)C(=O)C2=CN1CCCC(=O)O` (centres undefined), for which the Potency entry is “inactive”.
Still for that read-out and setting: under `CC(=O)Oc1cc2c(s1)CCN([C@H](C(=O)C1CC1)c1ccccc1F)C2` stands “inactive”; under `C[C@@H]1O[C@@H](O[C@H]2[C@H](O[C@H]3[C@H](O[C@H]4CC[C@@]5(CO)C(CC[C@]6(C)C5CC=C5C7CC(C)(C)C[C@@H](O)[C@]7(C)CC[C@]56C)C4(C)C)O[C@H](C(=O)O)[C@@H](O)[C@@H]3O)OC[C@@H](O)[C@@H]2O)[C@H](O)[C@H](O)[C@H]1O` (some centres undefined), “inactive”.
Same read-out and setting: the value for `C=C[C@@]1(C)CC(=O)C2[C@](C)(O1)[C@@H](OC(C)=O)[C@@H](O)[C@H]1C(C)(C)CCC[C@]21C` (some centres undefined) was “inactive”; that for `COc1ccc2cc(OCC3(C(=O)O)CN(C(=O)c4ccc(F)cc4)C3)ccc2c1` was “inactive”.
On to `C=C1CCC2[C@@](C)(C=O)CCC[C@]2(C)[C@H]1CC/C(C)=C/CO` (some centres undefined), for which the Potency entry is “inactive”.
Same read-out and setting: the value for `CC1=C(CC(=O)O)c2cc(F)ccc2C1=Cc1ccc(S(C)(=O)=O)cc1` was “inactive”.
